Assay results as given in the supplement of paper PMC9023506.
Where a name gives a salt, the structure may show the parent alone.

These compounds were tested on Danio rerio larvae (5 dpf) (assay: optomotor response to green moving lines, difference vs DMSO (percentage points (treated minus DMSO)); higher = more of the behaviour than the DMSO vehicle control). Settings: 10 µM; exposure time: 3 h pre-incubation + 3 h imaging.
Outline: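 5-dpf wild-type zebrafish larvae in 96-well ProxiPlates were exposed to library drugs at 10 µM (diluted 1000× from DMSO stocks into egg water). There were 48 larvae per drug, exposed 3 h before and 3 h during imaging at 28.5 °C. Images taken every 6 s covered a 3-h program of rest, moving coloured lines and acoustic pulses, and an ImageJ macro scored movement and upper-half location. Each behaviour score is the treated-group mean minus the DMSO vehicle mean, in percentage points.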
`CC(C)C(=O)OCC(=O)[C@@]12O[C@H](C3CCCCC3)O[C@@H]1C[C@H]1[C@@H]3CCC4=CC(=O)C=C[C@]4(C)[C@H]3[C@@H](O)C[C@@]12C` [Ciclesonide] was tested, and the “optomotor response to green moving lines” value was -7.98.
For `CCCCC(=O)N(Cc1ccc(-c2ccccc2-c2nnn[nH]2)cc1)[C@H](C(=O)O)C(C)C` [Valsartan], the “optomotor response to green moving lines” value was 4.22.
For `OC(CNCC(O)C1CCc2cc(F)ccc2O1)C1CCc2cc(F)ccc2O1` (stereo not drawn) [Nebivolol hydrochloride], the “optomotor response to green moving lines” value was -4.67.
With `CN[C@H]1CC[C@@H](c2ccc(Cl)c(Cl)c2)c2ccccc21` [Sertraline hydrochloride] the “optomotor response to green moving lines” value was -6.64.
In the case of `CC1CNc2c(cccc2S(=O)(=O)N[C@@H](CCCNC(=N)N)C(=O)N2CC[C@@H](C)C[C@@H]2C(=O)O)C1` (stereo partly drawn) [Argatroban], the “optomotor response to green moving lines” value is reported as -1.18.
With `CCCc1nn(C)c2c(=O)[nH]c(-c3cc(S(=O)(=O)N4CCN(C)CC4)ccc3OCC)nc12` [Sildenafil citrate] the “optomotor response to green moving lines” value was -1.55.
`Cn1cnc([N+](=O)[O-])c1Sc1ncnc2[nH]cnc12` [Azathioprine] was tested, and the “optomotor response to green moving lines” value was -1.06.
For `CCOc1nc2cccc(C(=O)O)c2n1Cc1ccc(-c2ccccc2-c2noc(=O)[nH]2)cc1` [Azilsartan], the “optomotor response to green moving lines” value was -0.791.
With `Cc1nnc(C(C)C)n1C1C[C@H]2CC[C@@H](C1)N2CC[C@H](NC(=O)C1CCC(F)(F)CC1)c1ccccc1` (stereo in doubt) [Maraviroc] the “optomotor response to green moving lines” value was 3.11.
In the case of `Cc1cc2c(s1)Nc1ccccc1N=C2N1CCN(C)CC1` [Olanzapine], the “optomotor response to green moving lines” value is reported as 8.6.
In the case of `CN(C)C(=N)NC(=N)N` [Metformin hydrochloride], the “optomotor response to green moving lines” value is reported as 7.37.
For `CCCCCCCCc1ccc(CCC(N)(CO)CO)cc1`, the “optomotor response to green moving lines” value was -1.15.
With `CN1CCN2c3ncccc3Cc3ccccc3C2C1` (stereo not drawn) [Mirtazapine] the “optomotor response to green moving lines” value was -1.59.
For `CC(C)OC(=O)C(C)(C)Oc1ccc(C(=O)c2ccc(Cl)cc2)cc1` [Fenofibrate], the “optomotor response to green moving lines” value was 8.84.
In the case of `COCCCOc1cc(C[C@@H](C[C@H](N)[C@@H](O)C[C@H](C(=O)NCC(C)(C)C(N)=O)C(C)C)C(C)C)ccc1OC` [Aliskiren hemifumarate], the “optomotor response to green moving lines” value is reported as -4.53.
`Cn1nnc2c(C(N)=O)ncn2c1=O` [Temozolomide] was tested, and the “optomotor response to green moving lines” value was -1.84.
For `COc1cc(Nc2c(C#N)cnc3cc(OCCCN4CCN(C)CC4)c(OC)cc23)c(Cl)cc1Cl` [Bosutinib], the “optomotor response to green moving lines” value was 2.65.
With `Nc1nc(NC2CC2)c2ncn([C@H]3C=C[C@@H](CO)C3)c2n1` [Abacavir hemisulfate] the “optomotor response to green moving lines” value was 6.07.
